# An excerpt weighted towards active compounds, which were near 12% of everything screened.
# BAZ2B inh – inhibitors of human BAZ2B bromodomain; Q9UIF8; AlphaScreen BAZ2B-H3K14Ac peptide displacement; Potency, µM (series often up to 114 µM), for inactives: at the highest dose activity change, negative = inhibition, most hits filed as inhibitors; 360,000 compounds, 4.4% hits; note: % is set by controls: 0 for no effect and ±100 for the full control effect; nearly all actives have a fitted effect of over 60% in size
#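 Inhibition is scored as reduced AlphaScreen emission. The BAZ2B/b-H3(5-23)K14Ac complex (50 nM each) in PBS pH 7.4, 0.01% Tween-20 meets compound (up to 110 uM) for 30 min at RT before bead addition.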
# JMJD2A Tudor inh – blocks the human JMJD2A Tudor domain | O75164 | AlphaScreen JMJD2A-Tudor / H3K4me3 peptide binding | Potency, µM (top dose mostly 114 µM), for the others: at the highest dose activity change, negative = inhibition, most hits filed as inhibitors | 390,000 compounds, 4.4% hits | AID 504339; note: % is set by controls: 0 for no effect and ±100 for the full control effect; nearly all actives have a fitted effect of over 50% in size
# HP1b chromo inh – inhibitors of HP1-beta chromodomain binding to methylated histone tails. AlphaScreen HP1-beta / biotin-H3K9me3 peptide binding. Potency, µM (highest dose often 114 µM), for inactives: at the highest dose activity change, negative = inhibition, hits mostly inhibitors. AID 540317. P83916. 390,000 compounds, 0.56% hits; note: nearly all actives have a fitted effect of over 70% in size
# Target sequence (P83916 whole entry, looked up): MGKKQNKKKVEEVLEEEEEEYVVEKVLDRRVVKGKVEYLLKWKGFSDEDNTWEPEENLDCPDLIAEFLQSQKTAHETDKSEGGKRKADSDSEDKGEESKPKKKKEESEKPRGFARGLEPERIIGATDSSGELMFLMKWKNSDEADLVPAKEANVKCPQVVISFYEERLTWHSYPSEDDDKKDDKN
#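 HP1-beta protein (50 nM final) preincubated 30 min at room temperature with biotinylated H3(1-18)K9me3 peptide (50 nM) in PBS pH 7.4, 0.01% Tween-20, then compound added for 30 min. AlphaScreen streptavidin donor/nickel chelate acceptor beads (10 ug/mL final), 30 min dark, luminescence read.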
# Sfp PPTase inh – Sfp phosphopantetheinyl transferase inhibition; Biochemical Sfp PPTase activity, qHTS; Potency, µM, for the others: largest response in the series, negative = inhibition, most hits filed as inhibitors; 310,000 compounds, 3.5% hits; AID 1490;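 note: the enzyme is Sfp with the accession as filed and its product quenches rhodamine fluorescence; 0% = enzyme reaction without inhibitor and -100% = no enzyme wells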
#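 Fluorescence-quenching assay: 15 nM Sfp-PPTase preincubated 15 min at room temperature with compound, then 5 uM rhodamine-CoA and 12.5 uM BHQ-2-labelled YbbR peptide added. Fluorescence (ex 525/em 598 nm) read at start and after 30 min; difference gives rate.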
# TDP1 block – TDP1 (human) enzyme inhibition | Q9NUW8 | recombinant TDP1, AlphaScreen DNA substrate cleavage | Potency, µM (series often up to 130 µM), for the others: at the highest dose activity change, negative = inhibition, most hits filed as inhibitors | 350,000 compounds, 0.28% hits | AID 485290; note: % is set by controls: 0 for no effect and ±100 for the full control effect; nearly all actives have a fitted effect of over 40% in size
#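 Signal: AlphaScreen proximity between streptavidin donor and anti-FITC acceptor beads on intact substrate. Reaction: Tdp1 1 nM, substrate 15 nM final, 5 min RT after 15 min compound preincubation.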
# G9a block – G9a (human) methyltransferase inhibition; Potency, µM (highest dose often 102 µM), for the others: at the top dose activity, negative = inhibition, usual class: inhibitors; AID 504332; G9a H3K9 monomethylation, AlphaScreen, 2 h; Q96KQ7; 350,000 compounds, 8.8% hits; note: % is set by controls: 0 for no effect and ±100 for the full control effect; nearly all actives have a fitted effect of over 75% in size
# Target sequence (Q96KQ7 913-1193 limits assumed): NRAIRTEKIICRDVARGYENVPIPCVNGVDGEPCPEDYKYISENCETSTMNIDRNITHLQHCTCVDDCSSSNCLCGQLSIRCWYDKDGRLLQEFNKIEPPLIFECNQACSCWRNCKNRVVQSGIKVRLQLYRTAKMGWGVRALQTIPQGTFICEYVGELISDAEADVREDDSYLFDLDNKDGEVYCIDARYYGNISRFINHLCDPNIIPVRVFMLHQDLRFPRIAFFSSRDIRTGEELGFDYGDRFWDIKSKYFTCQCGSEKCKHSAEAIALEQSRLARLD
#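 AlphaScreen read-out: biotin-H3K9 peptide (500 nM) methylation by 20 nM enzyme with 20 uM SAM, 2 h at room temperature after 15 min compound preincubation; anti-monomethyl H3K9 antibody plus donor/acceptor beads, 10 min dark.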
# * marks the source's active call; other numbers are inactive results; ? = inconclusive; nt = not tested or not shown; [ ] = dose if it differs, or a comment. Calls come from the whole dose curve; as a rule, active = well fitted curve in the direction sought with a large enough effect; inconclusive = small, poorly fitted or top-dose-only effect, or another doubt; inactive = no such curve, though single readings can be large; an effect the other way counts as inactive or inconclusive. Potency is the fitted concentration of half-maximal effect.
SMILES,BAZ2B inh,JMJD2A Tudor inh,HP1b chromo inh,Sfp PPTase inh,TDP1 block,G9a block
COc1ccccc1CNc1nc2nc(C)c(Cl)c(=O)n2[nH]1,14%,-14%,32%,13%,-3%,13µM*
COc1ccc(NC(=O)c2ccc(CN3CCN(c4ccccc4)CC3)cc2)cc1OC,-2%,-20%,13%,-8%,10%,-29%[59 µM]
COc1ccccc1C(=O)NNC(=O)C(=O)N1CCCCC1,?,?,18%,-14%,0%,nt
Cc1cccc(C)c1NC(=O)CSc1nnc(C)c(=O)[nH]1,3%,-3%,42%,17%,0%,8%
COc1ccc(C(=O)CCC(=O)Nc2ccc(N3CCCCC3)cc2)cc1OC,35µM*,?,?,1%,10%,45µM*
CCC(NC(=O)NNC(N)=S)(C(F)(F)F)C(F)(F)F,-13%,-19%,14%,45µM*,nt,?
CCOC(=O)C1CCN(C(=O)c2n[nH]c(=O)c3ccccc23)CC1,1%,2%,12%,15%,3%,4%[59 µM]
Brc1ccc(C2NCCS2)cc1 (centres undefined),3%,-13%,31%,-22%,11%,?
O=C(C1CC1)N1CCc2cc(Br)cc(S(=O)(=O)NCCCN3CCCC3)c21,7%,?,4%,5%,0%,50µM*
Cc1ccc(CNC(=O)c2cc3c(=O)n(C)c4ccccc4c3n2C)o1,13%,-11%,30%,56µM*,1%,?
Cc1cc(C(=O)Nc2sc3c(c2C#N)CCCC3)no1,10%,-19%,-18%,20µM*,-1%[56.1 µM],7.1µM*
CS(=O)(=O)c1ccc(S(=O)CC(=O)Oc2ccc(Cl)cc2)c([N+](=O)[O-])c1 (centres undefined),-2%,-5%,9%,?,3%,6.3µM*
O=C(C[n+]1ccccc1)Nc1c(Cl)cc(Cl)cc1Cl,35µM*,-8%,25%,20µM*,6%,nt
NS(=O)(=O)c1ccc(Sc2ccccn2)c([N+](=O)[O-])c1,-7%,-10%,16%,16%,4%,0%
Cc1cc(=O)oc2cc(NC(=O)CN3C(=O)NC(C)(c4ccccc4)C3=O)ccc12 (centres undefined),-2%,-28%,-11%,nt,nt,?
O=S(=O)(/N=C(\Sc1ccc(Cl)cc1)c1ccccc1)c1ccccc1,33%,2%,69%,56µM*,7%,-2%[12.7 µM]
CCOC(=O)N1CCN(S(=O)(=O)c2ccc(C(=O)Nc3nnc(C4CC4)o3)cc2)CC1,22µM*,50µM*,51%,16%,7%,17%[59 µM]
COCCNC(=S)N1CCN(c2nc(-c3ccc(F)cc3)cs2)CC1,?,-35%,1%,-4%,10%,50µM*
COc1ccc(-c2nc3n(n2)C(c2ccccc2OC)C(C(=O)Nc2cccnc2)=C(C)N3)cc1 (centres undefined),-12%,-20%,31%,nt,nt,45%[59 µM]
Cc1ccc(C(=O)NC(=S)NNC(=O)c2ccccc2[N+](=O)[O-])cc1,3%,56µM*,-26%,45µM*,10%,8.9µM*
O=C(c1ccncc1)N1CCN(CCc2ccccc2)CC1,-3%,-8%,52%,9%,nt,26%
O=C(NCCc1ccccn1)c1ccc2nc(Cc3ccccc3F)oc2c1,-4%,-5%,42%,3%,4%,36%
O=C(NNC(=S)NC(=O)c1ccccc1[N+](=O)[O-])c1ccc(Cl)cc1Cl,3%,-6%,5%,24%,9%,18µM*
CS(=O)(=O)N(CC(=O)NCc1ccccc1)Cc1ccc(Cl)cc1,-4%,-6%,5%,22%,4%,13%
Cc1cc(NC(=O)c2ccc(C)c(C)c2)no1,-4%,-2%,34%,13%,nt,-7%[0.501 µM]
SMILES,BAZ2B inh,JMJD2A Tudor inh,HP1b chromo inh,Sfp PPTase inh,TDP1 block,G9a block
Cc1cc(C)c2[nH]c(C(=O)Nc3ccc4c(c3)OCO4)cc2c1,50µM*,56µM*,-20%,-22%,nt,18µM*
CC1Cc2cc(S(=O)(=O)NCc3ccccc3)ccc2N1C(=O)C1CC1 (centres undefined),0%,-5%,28%,17%,1%,12%[59 µM]
NCc1oc(-c2ccccc2)cc1C(=O)O,-2%,-20%,7%,-21%,3%,50µM*
CC1CCCCN1CCCNC(=O)c1cc(Br)c(Br)[nH]1 (centres undefined),-14%,-22%,27%,20%,nt,-10%
C/C(Cc1ccccc1)=N\NC(=O)CNC(=O)Cc1ccccc1,-1%,9%,43%,4%,4%,nt
COc1cccc(CN2CCN(C(=O)c3cccc4ccccc34)CC2)c1,-36%[57.1 µM],28µM*,?,-13%,nt,nt
CCOC(=O)c1c(SCCN2CCCC2)n(-c2ccccc2)c(=S)n(-c2ccccc2)c1=O,nt,-11%,-4%,nt,nt,nt
COc1ccc(C)cc1NC(=O)Nc1ccc(C(=O)N2CCCC2)cc1,?,-17%,21%,-5%,4%,?
Cc1onc(-c2ccccc2)c1C(=O)Nc1sc2c(c1C(N)=O)CCC2,?,-20%[57.1 µM],?,?,4%,11µM*
C[C@@H]1NC(=O)c2cc([N+](=O)[O-])cc(I)c2OCC[C@@H](C(=O)NC(CC(=O)O)C(N)=O)NC(=O)[C@H](CC(N)=O)NC1=O (some centres undefined),?,?,18%,?,-7%,25µM*
CCN(C(=O)COc1ccc(C(C)=O)cc1)c1cccc2ccccc12,nt,-6%,9%,nt,0%,nt
O=C(/C=C/c1cccnc1)c1cc(F)ccc1O,-39%,-4%,46%,-29%,-14%,-17%
COc1ccccc1N1CCN(C(=O)c2c3c(nc4ccccc24)C(=O)N(C2CCCCC2)C3)CC1,-3%,-2%,56%,nt,10%,0%[59 µM]
Cc1nc2ccn(Cc3ccco3)c(=O)c2cc1C(=O)NCc1ccccc1,-21%,-19%,23%,nt,8%,30%[59 µM]
COc1ccccc1CNc1cc(-c2ccccc2OC)ncn1,nt,nt,nt,-12%,nt,-7%[0.501 µM]
CNC(=S)Nc1sc2c(c1C(=O)OC)CCC2,4%,89µM*,5%,24%,1%,16µM*
C#CCOCCOCCOCCNc1nc(N2CCN(C(=O)[C@H]([C@@H](C)CC)n3cc([C@@H](N)CC(C)C)nn3)CC2)nc(N2CCN(C(=O)[C@H](Cc3ccc(O)cc3)n3cc([C@@H](N)C(C)CC)nn3)CC2)n1 (some centres undefined),79µM*,?,12%,3%,3%,6%[12.7 µM]
COCc1nnc(NC(=O)CCc2ccccc2)s1,-14%,-12%,63%,4%,4%,11µM*
CC(Sc1nnc(-c2ccncc2)n1C)C(=O)Nc1ccc(N2CCOCC2)cc1 (centres undefined),-1%,-10%,26%,nt,3%,-5%[12.7 µM]
O=C(Oc1ccccc1)N1CCC2(CCCN(c3ncccn3)C2)CC1,nt,nt,nt,-13%,nt,32%[12.7 µM]
CCC(C)(C)C(=O)Nc1ncc(S(=O)(=O)c2ccc([N+](=O)[O-])cc2)s1,?,-35%,-20%,-6%,8%,50µM*
Cc1ccc(C(=O)NC(=S)Nc2ccc(NC(=O)c3cccs3)cc2)cc1[N+](=O)[O-],5%,?,0%,-2%,4%,-11%[59 µM]

# Bioassay records deposited in PubChem by National Center for Advancing Translational Sciences (NCATS).
